Experimental data taken from PubChem BioAssay (NCATS).
Inconclusive results are not listed. The source made the active and inactive calls. Calls come from the whole dose curve; as a rule, active = well fitted inhibition curve with a large enough effect; inconclusive = small, poorly fitted or top-dose-only effect; inactive = flat fitted curve, though single readings scatter.

Experiments:
[1] = tested on: CRL-7250; experiment: Cytotoxic Profiling of Annotated Libraries Using Quantitative High-Throughput Screening (AID 1296008); details: Five cell lines viability, CellTiter-Glo ATP luminescence, 48-72 h; max response: stronger effect = lower value; for max response: % is set by controls: 0 for no effect and ±100 for the full control effect
How it was run: (§1)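 Compounds were pin-transferred onto cells and incubated 48 or 72 hr at 37 degree Celsius, 95% humidity. CellTiter-Glo was added, plates sat 10 min at room temperature, then ATP-coupled luminescence was imaged as the viability read-out.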

[2] = tested on: HEK293; experiment: as above; details: Five cell lines viability, CellTiter-Glo ATP luminescence, 48-72 h; max response: stronger effect = lower value
How it was run: as §1

[3] = tested on: HaCat; experiment: as above; details: Five cell lines viability, CellTiter-Glo ATP luminescence, 48-72 h; max response: stronger effect = lower value
How it was run: as §1

[4] = tested on: KB-3-1; experiment: as above; details: Five cell lines viability, CellTiter-Glo ATP luminescence, 48-72 h; max response: stronger effect = lower value
How it was run: as §1

[5] = tested on: NIH3T3; experiment: as above; details: Five cell lines viability, CellTiter-Glo ATP luminescence, 48-72 h; max response: stronger effect = lower value
How it was run: as §1

[6] = tested on: HACAT; experiment: qHTS assay to identify novel small-molecules to repurpose for Merkel cell carcinoma treatment (AID 1296009); details: MCC and control cell lines, CellTiter-Glo viability, 72 h; at 44.8 µM (top of the series) unless noted
How it was run: (§2)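 Luminescence from CellTiter-Glo, read 10 min after addition at room temperature, reported viability following a 72 hr, 37 degree celsius treatment with NPC or MIPE compounds in titration; values normalized to plate controls.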

[7] = tested on: NIH3T3; experiment: as above; details: MCC and control cell lines, CellTiter-Glo viability, 72 h; at 44.8 µM (top of the series) unless noted
How it was run: as §2

Measured: max response
Note: nearly all actives have a fitted effect of over 60% in size.

C=C1CC[C@H]2[C@@](C)(CCC(OC3OC(CO)C(O)C(O)C3O)[C@@]2(C)CO)C1C(=O)CC1=CCOC1=O (stereo partly drawn)
inactive: [1] | [2] -9.97% | [3] | [4] | [5] | [6] inactive [at 17.4 µM] | [7] inactive [at 17.4 µM]

NC(=O)[C@H](Cc1ccccc1)NC(=O)[C@H](CCCN=C(N)N)NC(=O)C12CC3CC(CC(C3)C1)C2
inactive: [1] -2.98% | [2] -11.4% | [3] | [4] | [5] | [6] inactive [at 9.27 µM] | [7] inactive [at 9.27 µM]

Cc1c(-c2ccc3c(c2)OCO3)oc2ccc(C(O)C(C)O)cc12 (stereo not drawn)
inactive: [1] -2.17% | [2] -10.1% | [3] | [4] | [5] | [6] | [7]

CCCCNc1nc(N)c2[nH]c(=O)n(Cc3ccc(OCCN(C)C)nc3)c2n1
inactive: [1] -6.94% | [2] -20.1% | [3] | [4] | [5] inactive; activator | [6] | [7] inactive; activator

Cc1ccc(Nc2nnc(-c3ccc([N+](=O)[O-])cc3)o2)cc1Cl
inactive: [1] | [2] -16.7% | [3] | [4] -2.92% | [5] | [6] | [7]

COC(=O)C1=COC(O[C@@H]2O[C@H](CO)[C@@H](O)[C@H](O)[C@H]2O)/C(=C\COC(=O)/C=C/c2ccccc2)C1CC(=O)OCCc1ccc(O)cc1 (stereo partly drawn)
inactive: [1] -7.39% | [2] -5.04% | [3] | [4] | [5] | [6] inactive [at 17.4 µM] | [7] inactive [at 17.4 µM]

Cc1c(Cc2ccc3ccccc3n2)c2cc(F)ccc2n1CC(=O)O
inactive: [1] -9.45% | [2] 0.378% | [3] | [4] 7.66% | [5] | [6] | [7]

C[C@H]1[C@H](C)CC[C@]2(C(=O)O)CC[C@]3(C(=O)O)C(=CCC4[C@@]5(C)CC[C@H](O[C@@H]6O[C@@H](C)[C@H](O)[C@@H](O)[C@H]6O)C(C)(C)C5CC[C@]43C)[C@H]12 (stereo partly drawn)
inactive: [1] | [2] -0.583% | [3] | [4] -0.753% | [5] 4.82% | [6] inactive [at 17.4 µM]

CC1=CC(=O)CC(C)(C)[C@@]1(O)/C=C/C(C)O[C@@H]1O[C@H](CO)[C@@H](O)[C@H](O)[C@H]1O (stereo partly drawn)
inactive: [1] -4.8% | [2] -13.1% | [3] | [4] | [5] | [6] inactive [at 17.4 µM] | [7] inactive [at 17.4 µM]

CC(=O)OC/C(=C/C(=O)O)CC[C@@H]1C(C)=CC(=O)[C@@H]2C(C)(C)CCC[C@@]12C
inactive: [1] | [2] -0.879% | [3] | [4] -6.11% | [5] | [6] | [7]

CC(C)(O)[C@@H]1CC[C@]2(CO)[C@@H](O)CC[C@](C)(O)[C@H]2[C@@H]1O[C@@H]1O[C@H](CO)[C@@H](O)[C@H](O)[C@H]1O
inactive: [1] 1.76% | [2] 1.77% | [3] | [4] 8.79% | [5] 0.484% | [6] inactive [at 17.4 µM]

CC1=C(C)C(=O)OC(C(C)C2C(O)CC3C4C5OC5C5(O)CC(OC6OC(CO)C(OC7OC(C)C(O)C(O)C7O)C(O)C6O)CC(O)C5(C)C4CCC32C)C1 (stereo not drawn)
inactive: [1] -10% | [2] -3.17% | [3] | [4] 2.34% | [5] 0.724% | [6] inactive [at 17.4 µM]

CCC(C)/C=C(C)/C=C/C1=CC2=C(Cl)C(=O)C(C)(OC(C)=O)C(=O)C2=CN1C(CCC(=O)O)C(=O)O (stereo not drawn)
inactive: [1] -2.2% | [2] -1.69% | [3] | [4] | [5] | [6] inactive [at 17.4 µM] | [7] inactive [at 17.4 µM]

Nc1ncnc2c1C(=O)N(c1ccc(C3CCC(CC(=O)O)CC3)cc1)CCO2 (stereo not drawn)
inactive: [1] 2.41% | [2] -15.1% | [3] | [4] | [5] | [6] | [7]

COc1cccc(OC)c1-c1cc(C(=O)N[C@@H](CC(C)C)C(=O)O)nn1-c1ccnc2cc(Cl)ccc12
inactive: [1] | [2] -1.22% | [3] | [4] | [5] | [6] | [7]

O=C(O)c1ccnc(-c2cc(C(=O)NCCc3ccccc3)ccn2)c1
inactive: [1] 0.77% | [2] -13.9% | [3] | [4] 6.53% | [5] -2.98% | [6]
